Results reported in PubChem BioAssay AID504327 (National Center for Advancing Translational Sciences (NCATS), 2011).
The whole screen tested about 390,000 compounds, of which about 820 (0.21%) were called active. Where a call stands in place of a potency, no number is given. Inconclusive results (about 3%) are left out. The sample holds actives, similar compounds and a random draw of the others, so the mix is not that of the screen. Calls follow the shape of the dose curve; as a rule, active = well fitted inhibition curve with a large enough effect; inconclusive = small, poorly fitted or top-dose-only effect, or another doubt; inactive = no such curve, though single readings can be large or run the other way.
Potency is read from the fitted curve at half-maximal effect.

These molecules were tested against Histone acetyltransferase KAT2A (Homo sapiens) (UniProt Q92830) (assay: qHTS Assay for Inhibitors of GCN5L2). Settings: GCN5L2 HAT assay, ThioGlo1 CoA-SH fluorescence; series mostly up to 58.9 µM.
Chain of Histone acetyltransferase KAT2A (Homo sapiens) (Q92830 whole entry, looked up): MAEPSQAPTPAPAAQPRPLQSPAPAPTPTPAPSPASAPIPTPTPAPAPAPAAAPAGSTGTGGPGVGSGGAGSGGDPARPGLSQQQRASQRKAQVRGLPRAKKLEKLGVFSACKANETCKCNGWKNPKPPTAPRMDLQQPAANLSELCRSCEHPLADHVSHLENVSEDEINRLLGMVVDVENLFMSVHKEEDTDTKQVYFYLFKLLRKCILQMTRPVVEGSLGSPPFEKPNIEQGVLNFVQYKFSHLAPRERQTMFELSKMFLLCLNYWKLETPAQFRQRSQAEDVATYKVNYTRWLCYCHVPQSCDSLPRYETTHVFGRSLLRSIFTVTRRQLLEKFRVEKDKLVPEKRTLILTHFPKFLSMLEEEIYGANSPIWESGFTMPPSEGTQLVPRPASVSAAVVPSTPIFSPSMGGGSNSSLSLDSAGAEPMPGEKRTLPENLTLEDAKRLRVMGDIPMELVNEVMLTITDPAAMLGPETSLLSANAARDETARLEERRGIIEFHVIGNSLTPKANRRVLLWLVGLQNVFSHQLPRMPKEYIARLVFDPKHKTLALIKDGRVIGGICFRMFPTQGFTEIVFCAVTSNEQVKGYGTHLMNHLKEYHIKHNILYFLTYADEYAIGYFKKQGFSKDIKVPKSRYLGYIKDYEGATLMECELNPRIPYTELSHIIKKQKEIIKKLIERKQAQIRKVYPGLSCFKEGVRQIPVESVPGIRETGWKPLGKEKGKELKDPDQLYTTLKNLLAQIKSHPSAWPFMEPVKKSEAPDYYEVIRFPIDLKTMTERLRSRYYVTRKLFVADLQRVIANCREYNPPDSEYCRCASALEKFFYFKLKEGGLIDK
Text: Histone acetyltransferase (HAT) enzymes transfer a […] group from acetyl-coenzyme A to the epsilon-amino group of conserved lysine residues of N-terminal histone tails. Acetylation results in charge neutralization of this positively charged amino acid, decreasing interactions with the […] backbone and making the DNA more accessible for transcription. HATs have been recognized as an emerging drug target for treatment of cancer, diabetes, asthma, chronic obstructive pulmonary disease, cardiac disease, and viral infection. Protein identified with HAT activity include the […] like 2 (GCN5L2, a.ka. Histone acetyltransferase KAT2A) which acetylates histone H3 at Lys9, 14, 18, 13, and to lesser extent histones H4 and H2B. This activates transcription of the gene by modulating chromatin structure and installing the acetyllysine recognition mark for bromodomain-containing coactivator proteins.
A quantitative high throughput screen was developed to identify small molecule inhibitors. The assay is based on the principle that it measures formation of reduced CoA with the pro-fluorescent maleimide derivative ThioGlo1 that becomes fluorescent upon reaction with the free thiol of CoA.
A large number of artifacts are expected in this primary screen, compounded by the assay format (fluorescent artifacts) and by the high top concentration tested for each substance. This BioAssay data deposition should be used with caution, and counterscreen and secondary assay validation is essential since very few actives from the primary screen are expected to be true inhibitors of GCN5L2.
[2] Yasgar, et al. Compound Management for Quantitative High-Throughput Screening. JALA. 2008 Apr;13(2):79-89.
[3] Inglese, et al. Quantitative high-throughput screening: a titration-based approach that efficiently identifies biological activities in large chemical libraries. Proc Natl Acad Sci. 1;103(31):11473-8. 2006. PMID: 16864780
NIH Molecular Libraries Probe Production Network [MLPCN]
NIH Chemical Genomics Center [NCGC]
Structural Genomics Consortium (SGC)
To each well of a 1,536w plate, 3ul of GCN5L2 (final concentration 20nM, in 50mM HEPES, 0.1mM EDTA (pH 7.5), 0.01% Tween-20 buffer) are added using a Kalypsys dispenser. Only buffer is added to some wells as a control. A Kalypsys pin-tool transferred 23nl of library compound solution in DMSO to each well, as well as the control inhibit garcinol. . Following a 15 min incubation of enzyme with compounds at room temperature, 1ul mixture of ThioGlo1 (50uM final), H3(1-25) peptide (75uM final), and Acetyl-CoA (70uM final) is added. Plates are read immediately on the ViewLux (PerkinElmer) (Ex340nm/Em540nm) for a 0 min read, incubated for 20 min at room temperature, and read again on the ViewLux with the same settings. The initial read was carried out to identify compounds that are potentially fluorescent.
With `O=C(c1cnccn1)N1CCC[C@@]2(CCN(Cc3ccncc3)C2)C1` the Potency was “inactive”. In the case of `NC(=O)c1sc(-c2ccsc2)cc1N`, the Potency is reported as “inactive”. `CCOCCOC(=O)C(C)Oc1ccc(Oc2ncc(C(F)(F)F)cc2Cl)cc1` (centres undefined) was tested, and the Potency was “inactive”. For `Cc1nc2cnc(N3CCN(C)CC3)nc2n(C[C@H]2CCCO2)c1=O`, the Potency was “inactive”. For `NCCC(=O)c1ccccc1N`, the Potency was “inactive”. `CCCCOc1ccc(Cn2c(=O)oc3ccc(C)cc32)cc1OC` was tested, and the Potency was “inactive”. For `Cc1cc2oc(=O)cc(-c3ccccc3)c2c(C)c1/C=C/c1ccc(F)cc1`, the Potency was “inactive”. For `FC(F)(F)C1CCCN(c2nsc3ccccc23)C1` (centres undefined), the Potency was 2.82 µM (active). `CCCCC/C=C\CC1OC1CCCCCCCC(=O)O` (centres undefined) was tested, and the Potency was “inactive”. For `O=c1[nH]c2ccccc2n2c(-c3ccccc3)nnc12`, the Potency was 22.4 µM (active). For `Cc1cn([C@H]2CC(F)[C@@H](CO)O2)c(=O)[nH]c1=O` (some centres undefined), the Potency was “inactive”. With `Cc1ccc(-c2nn(-c3ccccc3)cc2/C=C2\SC(=S)N(CCCCCC(=O)O)C2=O)o1` the Potency was 25.1 µM (active). In the case of `CCc1nc(-c2cc(S(=O)(=O)N3CCN(c4ccc(OC)cc4)CC3)ccc2OC)no1`, the Potency is reported as 25.1 µM (active). `COc1ccc(NC(=O)N2CC3(CCN(C(C)=O)CC3)C2)cc1` was tested, and the Potency was “inactive”. For `O=C(NCc1ccccn1)c1ccc2nc(-c3ccco3)c(-c3ccco3)nc2c1`, the Potency was 11.2 µM (active). With `COCCn1c(=O)c(-c2cccs2)nc2cncnc21` the Potency was “inactive”. In the case of `COc1ccc2[nH]cc(CCNc3nc(-c4cccc(NS(C)(=O)=O)c4)nc4ccccc34)c2c1`, the Potency is reported as “inactive”. With `C[C@@H]1O[C@@H](OC[C@H]2O[C@@H](Oc3cc(O)c4c(c3)O[C@H](c3ccc(O)c(O)c3)CC4=O)[C@H](O)[C@@H](O)[C@@H]2O)[C@H](O)[C@H](O)[C@H]1O` the Potency was “inactive”. `O=c1cnc2cnc(Nc3ccccc3)nc2n1Cc1ccc(F)cc1` was tested, and the Potency was “inactive”. `CC(C)(O/N=C(\C(=O)N[C@@H]1C(=O)N2C(C(=O)[O-])=C(C[n+]3ccccc3)CS[C@@H]12)c1csc(N)n1)C(=O)O` was tested, and the Potency was “inactive”. In the case of `FCOC(C(F)(F)F)C(F)(F)F`, the Potency is reported as “inactive”. `C=CC(=O)c1ccc2ccccc2c1` was tested, and the Potency was “inactive”. With `Cn1cc(-c2nc3cncnc3n(-c3ccccc3)c2=O)c2ccccc21` the Potency was “inactive”. For `O=c1c(O)c(-c2ccc(O)cc2)oc2ccccc12`, the Potency was “inactive”. With `O=P(O)(O)OC[C@H](O)CO` the Potency was “inactive”. `COCC(=O)N1CCC2(CCCN(c3ccccc3)C2)CC1` was tested, and the Potency was “inactive”. For `C[C@@H]1C[C@H]2[C@@H]3C[C@H](F)C4=CC(=O)C=C[C@@]4(C)[C@]3(F)[C@H](O)C[C@]2(C)[C@@]1(O)C(=O)CO`, the Potency was “inactive”. For `Nc1ncnc2c1c(I)cn2[C@@H]1C[C@H](N)[C@@H](O)[C@H]1O`, the Potency was “inactive”. `CC(=O)CC(c1ccccc1)C1C(=O)Oc2ccccc2C1=O` (centres undefined) was tested, and the Potency was “inactive”. For `Cc1ccccc1CSCCNC(=O)c1ccc(Cl)c(S(=O)(=O)N2CCOCC2)c1`, the Potency was “inactive”. In the case of `Cc1cc(N(C)C)nc(Cl)n1`, the Potency is reported as “inactive”. In the case of `COc1ccc(CC(N)C(=O)NC2C(O)[C@H](n3cnc4c(N(C)C)ncnc43)O[C@@H]2CO)cc1` (some centres undefined), the Potency is reported as “inactive”. For `Nc1ncnc2c1ncn2C1CC(O)C(CO)O1` (centres undefined), the Potency was “inactive”. With `CC1=C(/C=C/C(C)=C/C=C/C(C)=C/C=C/C=C(C)/C=C/C=C(C)/C=C/C(=O)[C@]2(C)C[C@@H](O)CC2(C)C)C(C)(C)C[C@H](O)C1` the Potency was “inactive”. For `CC1C(=O)Nc2ccc(S(=O)(=O)N3CCN(c4ccccc4F)CC3)cc2NC1=O` (centres undefined), the Potency was 39.8 µM (active). `Cc1nc2cnc(N3CCN(C)CC3)nc2n(CCC#N)c1=O` was tested, and the Potency was “inactive”. With `O=C(Cc1ccc(S(=O)(=O)N2CCOCC2)s1)N1CCN(c2ccc(C(F)(F)F)cc2[N+](=O)[O-])CC1` the Potency was “inactive”. With `O=C(Nc1ccc(O)cc1)c1ccccc1O` the Potency was “inactive”. With `CC1C(O)CC2C(C(=O)O)=CO[C@@H](O[C@H]3OC(CO)C(O)C(O)C3O)C21` (some centres undefined) the Potency was “inactive”. For `O=c1ccn([C@@H]2O[C@H](COP(=O)(O)OP(=O)(O)OP(=O)(O)O)[C@@H](O)[C@H]2O)c(=O)[nH]1`, the Potency was “inactive”. In the case of `COCCn1c(=O)c(-c2ccccc2)nc2cnc(N3CCOCC3)nc21`, the Potency is reported as “inactive”. For `CC(C)(O)CCC(O)[C@@](C)(O)C1CC[C@]2(O)C3=CC(=O)C4CC(O)C(O)C[C@]4(C)C3CC[C@]12C` (some centres undefined), the Potency was “inactive”. For `CC1(C)O[C@@H]2C[C@@H]3[C@H]4C[C@@H](F)C5=CC(=O)C=C[C@]5(C)[C@@]4(F)[C@@H](O)C[C@]3(C)[C@]2(C(=O)CO)O1`, the Potency was “inactive”. With `Nc1nc2nc(Cl)[nH]c2c(=O)[nH]1` the Potency was “inactive”. In the case of `CNc1ncnc2ccc(-c3cccc(NS(C)(=O)=O)c3)cc12`, the Potency is reported as “inactive”. `CCCCCCCCCCCC(=O)O` was tested, and the Potency was “inactive”. In the case of `CCOC(=O)c1sc(=S)n2c1[nH]c(=O)c1ccc(C(=O)OC)cc12`, the Potency is reported as 35.5 µM (active). With `NNc1nnc(NN)c2ccccc12` the Potency was “inactive”. In the case of `c1ccc2c(Nc3ccncc3)nc(-c3ccoc3)nc2c1`, the Potency is reported as “inactive”. `O=C(c1csnn1)N1CCC[C@@]2(CCN(c3cccc(-c4ccccc4)c3)C2)C1` was tested, and the Potency was “inactive”. `CCOC(=O)Cn1c(=O)sc2cccc(Cl)c21` was tested, and the Potency was “inactive”. With `O=C(c1cc(C(F)(F)F)cc(C(F)(F)F)c1)N1CCC[C@@]2(CCN(c3ccccn3)C2)C1` the Potency was “inactive”. For `CC(C)c1ccc(Cn2c(COc3ccccc3)nc3ccccc32)cc1`, the Potency was “inactive”. `Nc1nc2[nH]c(=O)c(=O)[nH]c2c(=O)[nH]1` was tested, and the Potency was “inactive”. In the case of `Cc1ccc(CC2(O)CCN(CCOc3ccc(O)cc3)CC2)cc1`, the Potency is reported as “inactive”. With `CCCCCCCCCc1ccc(OCCOCCOCCOCCOCCOCCOCCOCCOCCO)cc1` the Potency was “inactive”. In the case of `Fc1ccc(Cl)cc1-c1nc(Nc2ccncc2)c2nccnc2n1`, the Potency is reported as “inactive”. With `COc1ccccc1CNc1ncnc2ccc(-c3c(C)noc3C)cc12` the Potency was “inactive”. `Oc1ccc(-c2c(-c3ccccc3)nn3c(C(F)(F)F)cc(C(F)(F)F)nc23)cc1` was tested, and the Potency was “inactive”. With `CCCCCCCC/C=C\CCCCCCCC(=O)OC[C@H](CO)OC(C)=O` the Potency was “inactive”. In the case of `Cc1ccc(/C(=C/CN2CCCC2)c2ccccn2)cc1`, the Potency is reported as “inactive”. For `NCCCNCCCCN(CCCN)/[N+]([O-])=N/O`, the Potency was “inactive”. In the case of `COc1ccccc1-c1cc(NCc2cccs2)ncn1`, the Potency is reported as “inactive”. With `CC1OC(OCC2OC(Oc3c(-c4ccc(O)c(O)c4)oc4cc(O)cc(O)c4c3=O)C(O)C(O)C2O)[C@@H](O)C(O)C1O` (some centres undefined) the Potency was “inactive”.
